Measured values as given in PubChem BioAssay (NCI).
About 79,000 compounds went through this panel and 15% of them were active in at least one assay; those are over-represented in the sample as a whole. The source made the active and inactive calls. Cut-off read from the data, not from the text of the source: active = growth inhibition above about 70%; inactive = the rest.

Columns and labels:
[1] = NCI Yeast Anticancer Drug Screen. Data for the rad50 strain (AID 155);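 note: 0% = growth of vehicle-only cultures of the same strain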; settings: S. cerevisiae rad50 strain growth inhibition, active compounds read high
Outline: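 Readout: growth inhibition relative to vehicle-treated cultures. Compound exposure was carried out in a genetically defined yeast strain deficient in DNA damage repair.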

[2] = NCI Yeast Anticancer Drug Screen. Data for the mec2-1 strain (AID 157); settings: S. cerevisiae mec2-1 strain, active compounds read high
Outline: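 mec2-1 yeast strain, carrying an alteration in DNA damage repair or cell cycle control, was exposed to compounds; growth inhibition was measured relative to vehicle-treated controls.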

[3] = NCI Yeast Anticancer Drug Screen. Data for the sgs1 mgt1 strain (AID 161);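 note: 0% = growth of cultures given vehicle only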; settings: S. cerevisiae sgs1 mgt1 strain, active compounds read high
Outline: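 Compounds are added to genetically altered yeast, and growth is compared with cultures given vehicle alone to give percent inhibition.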

[4] = NCI Yeast Anticancer Drug Screen. Data for the cln2 rad14 strain (AID 165);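 note: 0% = growth equal to vehicle treated cultures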; settings: S. cerevisiae cln2 rad14 strain, active compounds read high
Outline: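 Yeast carrying cln2 and rad14 alterations (cell cycle control and DNA damage repair) were exposed to compounds. Growth inhibition was measured against vehicle-treated controls.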

[5] = NCI Yeast Anticancer Drug Screen. Data for the bub3 strain (AID 167); settings: S. cerevisiae bub3 mutant strain, active compounds read high
Outline: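 Readout: yeast growth inhibition, expressed relative to vehicle-only wells. The test organism is a mutant strain from a panel with lesions in DNA repair or checkpoint genes.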

[6] = NCI Yeast Anticancer Drug Screen. Data for the mlh1 rad18 strain (AID 175); settings: S. cerevisiae mlh1 rad18 strain growth inhibition, active compounds read high
Outline: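 Growth inhibition of the yeast strain was measured after compound exposure and expressed relative to vehicle-treated controls. The strain carries defined defects in DNA damage repair.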

[7] = at 5.0 µM (retest, dose inferred, filed as 0.5)
[8] = at 50.0 µM (retest, dose inferred, filed as 5.0)

Measured: growth inhibition

NNC(=O)c1c(SCc2ccccc2)nc2c3ccccc3ccn12
inactive: [1]; [7] 40% | [1]; at 50.0 µM 51.5% | [2]; [7] 22% | [2]; at 50.0 µM 35% | [3]; [7] 42% | [3]; at 50.0 µM 52.6% | [4]; [7] 24% | [4]; at 50.0 µM 38.8% | [5]; [7] 33% | [5]; [8] 69% | [5]; at 50.0 µM 39.1% | [6]; [7] 33%
active: [1]; [8] 93% | [2]; [8] 83% | [3]; [8] 90% | [4]; [8] 87% | [6]; [8] 93% | [6]; at 50.0 µM 81.3%

CCc1ccccc1NC(=O)C1=C(C)NC(C)=C(C(=O)Nc2c(CC)cccc2CC)C1c1ccc2c(c1)OCO2 (stereo not given)
active: [1]; at 50.0 µM 89.5% | [2]; at 50.0 µM 88.7% | [3]; at 50.0 µM 89.3% | [4]; at 50.0 µM 85.8% | [5]; at 50.0 µM 90.3% | [6]; at 50.0 µM 87.7%
inactive: [1]; [7] 30% | [1]; [8] 30% | [2]; [7] 22% | [2]; [8] 22% | [3]; [7] 29% | [3]; [8] 29% | [4]; [7] 15% | [4]; [8] 15% | [5]; [7] 24% | [5]; [8] 24% | [6]; [7] 28% | [6]; [8] 28%

c1ccc2c(c1)[nH]c1cc3ccncc3cc12
inactive: [1]; [7] -45% | [2]; [7] -30% | [2]; [8] 29% | [2]; at 50.0 µM 46.9% | [3]; [7] -24% | [3]; [8] 52% | [3]; at 50.0 µM 45.6% | [4]; [7] -13% | [4]; [8] 42% | [4]; at 50.0 µM 34.7% | [5]; [7] -49% | [5]; [8] 51% | [5]; at 50.0 µM 34.5% | [6]; [7] -75% | [6]; [8] 56% | [6]; at 50.0 µM 61.7%
active: [1]; [8] 90% | [1]; at 50.0 µM 79.3%

CCCN=Cc1cnc(C#N)c(N)n1
inactive: [1]; [7] 4% | [1]; [8] 4% | [1]; at 50.0 µM 19% | [2]; [7] 4% | [2]; [8] 0% | [2]; at 50.0 µM -3.9% | [3]; [7] -1% | [3]; [8] 4% | [3]; at 50.0 µM 4.6% | [4]; [7] 1% | [4]; [8] 1% | [5]; [7] -2% | [5]; [8] -1% | [5]; at 50.0 µM 17.3% | [6]; [7] 11% | [6]; [8] 2% | [6]; at 50.0 µM 32.5%
active: [4]; at 50.0 µM 71.5%

Cc1c(C)c2cc3c(=O)ccoc3c(C)c2oc1=O
active: [1]; [8] 76%
inactive: [1]; [7] 32% | [1]; at 50.0 µM 48.1% | [2]; [7] 1% | [2]; [8] 38% | [2]; at 50.0 µM 19.6% | [3]; [7] -11% | [3]; [8] 21% | [3]; at 50.0 µM 30.5% | [4]; [7] 8% | [4]; [8] 45% | [4]; at 50.0 µM 42% | [5]; [7] -1% | [5]; [8] 52% | [5]; at 50.0 µM 30.4% | [6]; [7] -11% | [6]; [8] 68% | [6]; at 50.0 µM 69.6%

Cc1ccc(C)c(NC(=O)CCC(=O)C(C#N)c2cccc3ccccc23)c1 (stereo not given)
inactive: [1]; [7] -22% | [1]; [8] 10% | [1]; at 50.0 µM -25.4% | [2]; [7] 3% | [2]; [8] 11% | [2]; at 50.0 µM 14.4% | [3]; [7] -12% | [3]; [8] -4% | [3]; at 50.0 µM 15.9% | [4]; [7] -6% | [4]; [8] 8% | [4]; at 50.0 µM -23.5% | [5]; [7] -5% | [5]; [8] 5% | [5]; at 50.0 µM 10.3% | [6]; [7] 1% | [6]; [8] 3% | [6]; at 50.0 µM 20.6%

CCOC(=O)/C(=C\c1ccc(-c2ccccc2)cc1)C(C)=O
active: [1]; [8] 93% | [2]; [8] 95% | [2]; at 50.0 µM 73.5% | [3]; [8] 92% | [3]; at 50.0 µM 81.2% | [4]; [8] 85% | [5]; [8] 96% | [6]; [8] 94% | [6]; at 50.0 µM 76.6%
inactive: [1]; [7] 0% | [1]; at 50.0 µM 67.1% | [2]; [7] -27% | [3]; [7] 21% | [4]; [7] 1% | [4]; at 50.0 µM 45.5% | [5]; [7] 16% | [5]; at 50.0 µM 66.9% | [6]; [7] -27%

NC(CCC(=O)NC(CS(=O)(=O)O)C(=O)O)C(=O)O (stereo not given)
active: [3]; at 50.0 µM 79.7% | [4]; at 50.0 µM 93.5% | [6]; at 50.0 µM 85.9%
inactive: [1]; [7] 1% | [1]; [8] 6% | [1]; at 50.0 µM 13.2% | [2]; [7] 3% | [2]; [8] 2% | [2]; at 50.0 µM 12.8% | [3]; [7] 3% | [3]; [8] 5% | [4]; [7] 3% | [4]; [8] 4% | [5]; [7] -3% | [5]; [8] -6% | [5]; at 50.0 µM 13.4% | [6]; [7] -3% | [6]; [8] -2%

O=S(=O)(c1ccc(OCC(O)COc2ccc(S(=O)(=O)c3ccc(OCC4CO4)cc3)cc2)cc1)c1ccc(OCC2CO2)cc1 (stereo not given)
active: [6]; at 50.0 µM 78.1%
inactive: [1]; [7] -5% | [1]; [8] -9% | [1]; at 50.0 µM 21.6% | [2]; [7] 4% | [2]; [8] 11% | [2]; at 50.0 µM 37.2% | [3]; [7] 0% | [3]; [8] 19% | [3]; at 50.0 µM 63.1% | [4]; [7] 3% | [4]; [8] 25% | [4]; at 50.0 µM 2.95% | [5]; [7] -4% | [5]; [8] -2% | [5]; at 50.0 µM -20.5% | [6]; [7] 8% | [6]; [8] 29%

Cc1cccc2c1C1OC(=O)C3CCC=C2C31 (stereo not given)
inactive: [1]; [7] -146% | [1]; [8] -134% | [1]; at 50.0 µM 30.4% | [2]; [7] -49% | [2]; [8] -55% | [2]; at 50.0 µM 53.9% | [3]; [7] -56% | [3]; [8] -58% | [3]; at 50.0 µM 12.8% | [4]; [7] -45% | [4]; [8] -39% | [4]; at 50.0 µM 64.9% | [5]; [7] -41% | [5]; [8] -52% | [5]; at 50.0 µM 28.1% | [6]; [7] -107% | [6]; [8] -101% | [6]; at 50.0 µM 41.8%
